Shown are actives, neighbours in structure and some others; about 10% of the full set was active somewhere.
KinaseGlo FLuc: counter-screen: inhibitors of Kinase-Glo firefly luciferase; Q27757; Potency, µM (top dose mostly 38.3 µM), inactives show at the top dose activity change, negative = inhibition, hits mostly inhibitors; Kinase-Glo luciferase, ATP luminescence, 8 min; 200,000 tested, 0.28% active; active = well fitted inhibition curve with a large enough effect; inconclusive = small, poorly fitted or top-dose-only effect; note: potency is the fitted concentration of half-maximal effect; nearly all actives have a fitted effect of over 60% in size
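Luminescence was the read-out, taken after 8-minute incubation at ambient temperature. Luciferase turned over luciferin with 10 uM ATP in imidazole pH 7.2 buffer containing KCl, MgCl2, Tween 20 and BSA.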
Lamin A splicing: changes lamin A minigene splicing in HeLa cells | HeLa LMNA splicing GFP/RFP minigene ratio, 48 h | Potency, µM (titrated, usually from 46.1 µM), without a hit: at the highest dose ratio change, negative = inhibition, actives largely listed as inhibitors | 200,000 tested, 0.01% active; active = well fitted inhibition curve with a large enough effect in the signal ratio, with a control signal flat, not every such curve was filed as active; inconclusive = small, poorly fitted or top-dose-only effect, or effect the other way, or a change in a side signal; the % refers to the signal ratio; note: potency is the fitted concentration of half-maximal effect
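S3 HeLa cells stably expressing lamin A-EGFP splicing minigene plus DsRed2, 600 cells/well, 48 h compound exposure at 37C. Laser-scanning cytometry; analysed as GFP (500-530 nm)/RFP (575-640 nm) total intensity ratio; 0.5% DMSO vehicle.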
HPGD block: HPGD (human) dehydrogenase inhibition. 150,000 tested, 4.3% active. Potency, µM, for the others: at the highest dose activity change, negative = inhibition, usual class: inhibitors. AID 894. purified HPGD, NADH fluorescence kinetic, PGE2 substrate. P15428; note: potency is the fitted concentration of half-maximal effect
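20 nM HPGD preincubated 15 min at room temperature with compound in 50 mM Tris-HCl pH 8, 0.01% Tween 20. Started with 1 mM NAD+ and 30 uM prostaglandin E2; NADH fluorescence (360/450 nm) read 5 times over 30-s intervals, last minus first.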
PNC assembly inh: perinucleolar compartment assembly inhibition; PC3M PTB-GFP, PNC prevalence imaging, 16 h; hits give low values; AID 2417; 140,000 tested, 3.1% active; activity change (PNC), negative = inhibition, % at 10 µM;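 active = readout at or below -70, meaning at least 70% loss of cells showing the perinucleolar compartment, a nuclear body marking cancer cells; inconclusive = readout between -30 and a set limit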;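 note: plate controls were DMSO wells for no effect and camptothecin positive control wells for full effect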
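PC3M cells stably expressing PTB-GFP, 750–1000 cells/well, treated 16 h at 37 °C with compound (23 nl of library stock), in duplicate. After paraformaldehyde fixation and Hoechst stain, imaged at 20x; PNC prevalence scored by image analysis.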
ALDH1A1 inh: ALDH1A1 (human) enzyme inhibition; P00352; Purified ALDH1A1, NADH fluorescence, propionaldehyde substrate; Potency, µM (doses to about 75.3 µM), without a hit: at the highest dose activity, negative = inhibition, most hits filed as inhibitors; 220,000 tested, 7.3% active;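 note: potency is the fitted concentration of half-maximal effect; plate controls were no enzyme wells and a reference inhibitor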
Target sequence (P00352 whole entry, looked up): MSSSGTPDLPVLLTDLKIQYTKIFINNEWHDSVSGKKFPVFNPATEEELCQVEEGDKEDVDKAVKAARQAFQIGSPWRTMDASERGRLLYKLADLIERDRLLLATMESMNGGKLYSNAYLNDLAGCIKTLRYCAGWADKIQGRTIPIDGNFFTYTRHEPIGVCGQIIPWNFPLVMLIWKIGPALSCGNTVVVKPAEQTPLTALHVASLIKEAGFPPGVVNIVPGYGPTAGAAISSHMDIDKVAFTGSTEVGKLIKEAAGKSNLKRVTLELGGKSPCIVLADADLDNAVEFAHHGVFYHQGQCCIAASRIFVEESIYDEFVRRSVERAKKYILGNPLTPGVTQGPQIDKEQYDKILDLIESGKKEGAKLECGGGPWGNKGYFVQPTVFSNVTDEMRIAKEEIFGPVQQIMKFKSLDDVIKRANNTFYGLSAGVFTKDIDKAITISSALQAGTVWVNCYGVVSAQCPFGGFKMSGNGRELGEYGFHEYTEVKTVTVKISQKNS
The depositor's hits bear a star; [ ] = remark or other dose. Unless noted, calls come from the whole dose curve; as a rule, active = well fitted inhibition curve with a large enough effect (not every such curve was filed as active); inconclusive = small, poorly fitted or top-dose-only effect, or another doubt; inactive = no such curve, though single readings can be large or run the other way. Unless noted, % is set by controls: 0 for no effect and ±100 for the full control effect.

What do the screens show for `S=c1[nH]nc(Cc2cccs2)n1-c1cccc2ccccc12`?
KinaseGlo FLuc: 2%; Lamin A splicing: 8%; HPGD block: 25µM*; PNC assembly inh: -6; ALDH1A1 inh: -5%

What do the screens show for `Cc1ccccc1NC(=S)NC(NC(=O)COc1ccccc1)C(Cl)(Cl)Cl` (centres undefined)?
Lamin A splicing: inconclusive; PNC assembly inh: -22; ALDH1A1 inh: inconclusive

How did COc1ccc(S(=O)(=O)NC2CCCCC2)cc1-n1cnnn1 do in these assays?
KinaseGlo FLuc: -1%; Lamin A splicing: -19%[46 µM]; ALDH1A1 inh: 1.6µM*

Results for CC(C)c1nnc(NC(=O)CS(=O)(=O)Cc2ccccc2)s1 ?
KinaseGlo FLuc: 7%; ALDH1A1 inh: 7.9µM*

Results for CC(=O)N1CCCc2cc(S(=O)(=O)NCCC3=CCCCC3)ccc21 ?
KinaseGlo FLuc: -2%; Lamin A splicing: inconclusive; HPGD block: -11%; PNC assembly inh: -86*; ALDH1A1 inh: 1.8µM*

How did O=c1c2c(nc3n1CCCCC3)-c1ccccc1CC21CCCC1 do in these assays?
KinaseGlo FLuc: 5%; Lamin A splicing: inconclusive; HPGD block: -14%; PNC assembly inh: 0; ALDH1A1 inh: 0.63µM*

How did CC1CC[C@@]2(C(=O)O)CC[C@]3(C)C(=CCC4[C@@]5(C)CCC(O)C(C)(C)C5CC[C@@]43C)C2C1C (some centres undefined) do in these assays?
KinaseGlo FLuc: 0%; Lamin A splicing: inconclusive; HPGD block: -1%; ALDH1A1 inh: 6%

How did CCC/C=C/C1C(=O)C2OC2C2(OCC(CC)(CC)CO2)C1CO (centres undefined) do in these assays?
ALDH1A1 inh: 6%[13.5 µM]

What do the screens show for `O=C1NC(c2ccccc2)=N/C1=C/c1ccco1`?
KinaseGlo FLuc: inconclusive; Lamin A splicing: -3%; HPGD block: inconclusive; PNC assembly inh: -27; ALDH1A1 inh: 18µM*

Results for C=CCOC(=O)C(=O)/C=C/c1csc2ccccc12 ?
ALDH1A1 inh: 10µM*

How did COc1ccc(Nc2nc(Nc3ccc(OC)cc3)nc(-n3[nH]c(=O)c(C)c3C)n2)cc1 do in these assays?
KinaseGlo FLuc: 0%; Lamin A splicing: -5%; HPGD block: -17%; PNC assembly inh: 116; ALDH1A1 inh: 25µM*

How did FC(F)(F)c1cc(CO[C@H]2CCCN[C@H]2c2ccccc2)cc(C(F)(F)F)c1 do in these assays?
KinaseGlo FLuc: -3%; Lamin A splicing: inconclusive; HPGD block: -6%; ALDH1A1 inh: -3%

How did Cc1cccc(N2C(=O)CCSC23C(=O)N(Cc2ccc(F)cc2)c2ccccc23)c1 (centres undefined) do in these assays?
Lamin A splicing: 0%[46 µM]

What do the screens show for `O=C(N1CCN(Cc2ccccc2)CC1)C12CC3CC(CC(C3)C1)C2`?
KinaseGlo FLuc: 0%; Lamin A splicing: -24%; HPGD block: -3%; PNC assembly inh: 27; ALDH1A1 inh: 6.3µM*

How did CC(C)NC(=O)CCNC(=O)c1ccc(F)cc1 do in these assays?
KinaseGlo FLuc: 2%; Lamin A splicing: 5%; HPGD block: -6%; PNC assembly inh: 9; ALDH1A1 inh: 2.8µM*

What do the screens show for `CCOC(=O)CSc1nnc(-c2ccoc2C)n1-c1ccc(OCC)cc1`?
Lamin A splicing: 10%; PNC assembly inh: 7; ALDH1A1 inh: -10%

How did N#C/C(=N\Nc1cccc(C(F)(F)F)c1)C(=O)c1ccsc1 do in these assays?
ALDH1A1 inh: -7%

What do the screens show for `COc1cccc(C(=O)N2CCN(C(=O)c3cccc4ccccc34)CC2)c1OC`?
KinaseGlo FLuc: 5%; Lamin A splicing: 1%; HPGD block: -13%; PNC assembly inh: 9; ALDH1A1 inh: inconclusive

Results for Cc1cccc(NC(=O)c2cc(NC(=O)C3CC=CCC3C(=O)O)ccc2N2CCOCC2)c1 (centres undefined) ?
KinaseGlo FLuc: 2%; Lamin A splicing: -12%; HPGD block: -3%; PNC assembly inh: inconclusive; ALDH1A1 inh: 3.2µM*

Results for CCOC(=O)C1=C(O)/C(=C\c2cccs2)N=C1C ?
KinaseGlo FLuc: -2%; Lamin A splicing: -2%; HPGD block: -9%; PNC assembly inh: 5; ALDH1A1 inh: -3%

What do the screens show for `Oc1c(N=NC(=S)Nc2ccccc2F)c2ccccc2n1Cc1ccccc1F`?
ALDH1A1 inh: 20µM*

Results for COc1ccc(-n2c(Cc3cccn3C)nnc2SCC(=O)Nc2cccc(C)c2C)cc1 ?
KinaseGlo FLuc: 4%; Lamin A splicing: -8%; HPGD block: -11%; PNC assembly inh: 45; ALDH1A1 inh: 14µM*

How did O=C(c1ccco1)N1CCN(C(=O)c2cc3sccc3n2Cc2ccccc2)CC1 do in these assays?
KinaseGlo FLuc: 0%; Lamin A splicing: inconclusive; HPGD block: -8%; PNC assembly inh: 16; ALDH1A1 inh: inconclusive

What do the screens show for `CCc1nc(SCc2ccccn2)[nH]c(=O)c1C`?
KinaseGlo FLuc: 2%; Lamin A splicing: inconclusive; ALDH1A1 inh: -3%

What do the screens show for `O=C(O)CN=C1NC2(CCCCC2)Cc2ccccc21`?
KinaseGlo FLuc: 1%; Lamin A splicing: -9%; HPGD block: -13%; PNC assembly inh: -100*; ALDH1A1 inh: 8%

How did O=C(Oc1ccc(C(=S)N2CCOCC2)cc1)c1ccccc1 do in these assays?
KinaseGlo FLuc: -3%; Lamin A splicing: 23%[46 µM]; ALDH1A1 inh: -2%

Results for O=C1N/C(=C/c2cccn2-c2ccc(F)cc2)C(=O)N1Cc1ccccc1 ?
KinaseGlo FLuc: -1%; Lamin A splicing: -8%; HPGD block: -17%; PNC assembly inh: 27; ALDH1A1 inh: 16µM*

What do the screens show for `CC(C)COc1cccc(C(=O)NC(=S)Nc2cccc(NC(=O)c3ccccc3Cl)c2)c1`?
KinaseGlo FLuc: 1%; Lamin A splicing: 2%; HPGD block: -7%; PNC assembly inh: 3; ALDH1A1 inh: 10µM*

What do the screens show for `O=C(CSc1ncnc2ccccc12)NCc1ccco1`?
KinaseGlo FLuc: -2%; Lamin A splicing: -1%; HPGD block: 16µM*; PNC assembly inh: -26; ALDH1A1 inh: 22%

Results for Cc1ccc(OCc2nnc(SCC(=O)Nc3cccc4ccccc34)n2-c2ccccc2)cc1 ?
KinaseGlo FLuc: 2%; Lamin A splicing: inconclusive; HPGD block: -11%; PNC assembly inh: -119*; ALDH1A1 inh: 7%

What do the screens show for `COc1ccc(CCNc2nc(SCc3cccc(Cl)c3)nc3ccccc23)cc1OC`?
Lamin A splicing: 8%[46 µM]

What do the screens show for `O=C(N/N=C1/CCSC1)c1cccc([N+](=O)[O-])c1`?
KinaseGlo FLuc: 2%; Lamin A splicing: 0%; HPGD block: -17%; PNC assembly inh: 2; ALDH1A1 inh: inconclusive

What do the screens show for `Cc1ccc(S(=O)(=O)N2CCCc3cc(NC(=O)c4ccccc4Cl)ccc32)cc1`?
Lamin A splicing: -9%[46 µM]

High-throughput results (PubChem BioAssay)
